Results taken from the supplement of paper PMC9337992.
± gives the standard deviation of the averaged measurements.

Experiments:
Experiment in all cases: cell proliferation (confluence) relative to DMSO control; higher = less growth inhibition
Conditions in all cases: 5 uM; 6 d
BT549 = test system: BT549
Summary of the method: (§1)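 Confluence of triple-negative breast cancer cell lines was measured by phase-contrast imaging on an IncuCyte ZOOM and normalised to DMSO-only wells. Cells went into 384-well plates at 500 per well and, after adhering, were exposed to epigenetic chemical probes in DMSO at a final 5 μM for 6 d. A ×10 objective was used, and images were analysed with Incucyte 2016 software.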

CAL120 = test system: CAL120
Summary of the method: as §1

HCC1143 = test system: HCC1143
Summary of the method: as §1

HCC1395 = test system: HCC1395
Summary of the method: as §1

HCC153 = test system: HCC153
Summary of the method: as §1

HCC1806 = test system: HCC1806
Summary of the method: as §1

HCC38 = test system: HCC38
Summary of the method: as §1

HCC70 = test system: HCC70
Summary of the method: as §1

Hs578-T = test system: Hs578-T
Summary of the method: as §1

MB157 = test system: MB157
Summary of the method: as §1

SUM149-PT = test system: SUM149-PT
Summary of the method: as §1

SUM159-PT = test system: SUM159-PT
Summary of the method: as §1

Row | Compound | cell proliferation (BT549) | cell proliferation (CAL120) | cell proliferation (HCC1143) | cell proliferation (HCC1395) | cell proliferation (HCC153) | cell proliferation (HCC1806) | cell proliferation (HCC38) | cell proliferation (HCC70) | cell proliferation (Hs578-T) | cell proliferation (MB157) | cell proliferation (SUM149-PT) | cell proliferation (SUM159-PT)
1 | c1ccc([C@@H]2C[C@H]2NC2CCNCC2)cc1 | 99.73 ± 0.11% | 90.8 ± 1.6% | 97.61 ± 0.58% | 99.99 ± 0.0084% | 86.3 ± 2.5% | 99.68 ± 0.28% | 99.69 ± 0.18% | 90.9 ± 5.3% | 96.3 ± 1.6% | 86.3 ± 7.8% | 64.1 ± 20% | 99.974 ± 0.029%
2 | COc1cc(C(=O)N2CC[C@@H](O)[C@@H](N)C2)cc2nc(-c3cc4ccccc4n3CC3CC3)n(C)c12 | 97.5 ± 1.7% | 97.9 ± 2.2% | 97.3 ± 1.2% | 99.953 ± 0.017% | 59.2 ± 12% | 79.3 ± 7.7% | 99.49 ± 0.46% | 88.1 ± 8% | 97.5 ± 1.4% | 90.8 ± 11% | 87.2 ± 9.1% | 99.994 ± 0.0032%
3 | O=C(O)CNC(=O)c1c(O)c2ccccc2n(Cc2ccccc2)c1=O | 99.17 ± 0.41% | 88.7 ± 5.2% | 97.3 ± 1.9% | 99.51 ± 0.21% | 83.7 ± 4.2% | 98.07 ± 0.77% | 98.2 ± 1.1% | 98.48 ± 0.74% | 95 ± 1.8% | 95.4 ± 3.5% | 88 ± 5% | 99.986 ± 0.0083%
